Measured values as given in PubChem BioAssay (EPA / NIEHS).
Results filed as inconclusive are left out. The source made the active and inactive calls. How the source made its calls, unless noted: active means hit-call score of the fitted dose curve at least 0.9, where 1 is the maximum; inconclusive means response in the unintended direction; inactive means score below 0.9.

Assays:
[1] = target: Voltage-dependent N-type calcium channel subunit alpha-1B (Rattus norvegicus) (UniProt Q02294); test: NVS_IC_rCaChN: NovaScreen (NVS) Ion Channel Assay for rat Calcium Channel, Type N (CaChN) (AID 2283317)
[2] = target: bovine Estrogen Receptor (ER), ESR1 (gene 407238) (UniProt P49884); test: NVS_NR_bER: NovaScreen (NVS) Nuclear Receptor Binding Assay for bovine Estrogen Receptor (ER) (AID 2283345);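 further: actives lower the bound radioligand count which means they displace the ER ligand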
Method in brief: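 Cell-free radioligand binding with bovine uterine membrane extracts, read 18 hours after dosing by scintillation counting. Loss of signal versus DMSO baseline indicates displacement. Primary screen run in duplicate at 25 uM, actives followed in concentration series.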

[3] = target: Estrogen receptor (Homo sapiens) (UniProt P03372); test: NVS_NR_hER: NovaScreen (NVS) Nuclear Receptor Binding Assay for human Estrogen Receptor (ER) (AID 2283348)
Method in brief: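 Cell-free MCF7-derived ER preparation, specific radioligand displaced by test compound, read by scintillation counting 18 h post-dosing. Duplicate single-point 25 uM screen, then concentration-response confirmation; DMSO baseline.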

[4] = target: mouse Estrogen Receptor alpha (Era), Esr1 (gene 13982) (UniProt P19785); test: NVS_NR_mERa: NovaScreen (NVS) Nuclear Receptor Binding Assay for mouse Estrogen Receptor alpha (Era) (AID 2283378);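 further: hit means loss of bound radioligand signal relative to DMSO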
Method in brief: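 Cell-free radioligand binding with extracted mouse Era protein; competitive displacement of radiolabelled ligand, read by filter-based scintillation counting 18 hours after dosing. Loss of signal versus DMSO baseline taken as binding; single screening concentration 25 uM, actives followed in concentration series.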

[5] = target: Cellular tumor antigen p53 (Homo sapiens) (UniProt P04637); test: TOX21_p53_BLA_p2_ratio: Tox21 HCT-116 p53 Agonism Beta-lactamase Assay, Ratio, Phase 2 (AID 2283592)
Method in brief: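 Ratio endpoint: beta-lactamase cleavage of CCF4-AM, blue (460 nm) over green (530 nm). HCT116 reporter line; 16 h treatment, 37C; substrate 2 h RT.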

[6] = TOX21_p53_BLA_p3_viability: Viability Assessment in the Tox21 HCT-116 p53 Agonism Beta-lactamase Assay, Phase 3 (AID 2283593);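 further: cells exposed to compound for 16 h before reading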
Method in brief: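 Cellular ATP was quantified by CellTiter-Glo luminescence, read after 30 min at room temperature. Beforehand, HCT116 cells (4000/well) received compound 5 h post-seeding, 217-fold diluted from DMSO, then incubated 16 h at 37C.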

[7] = TOX21_p53_BLA_p4_viability: Viability Assessment in the Tox21 HCT-116 p53 Agonism Beta-lactamase Assay, Phase 4 (AID 2283597);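 further: hits lower the luminescence signal meaning cytotoxicity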
Method in brief: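 Cytotoxicity was inferred from loss of CellTiter-Glo luminescence. HCT116 cells had been dosed with compounds after 5 h plating, incubated 16 h at 37C and 5% CO2, and exposed to the CCF4-AM substrate for 2 h.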

[8] = target: Cellular tumor antigen p53 (Homo sapiens) (UniProt P04637); test: TOX21_p53_BLA_p4_ratio: Tox21 HCT-116 p53 Agonism Beta-lactamase Assay, Ratio, Phase 4 (AID 2283601)
Method in brief: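 Signal is the blue/green (460nm/530nm) ratio of cleaved versus uncleaved CCF4-AM substrate, read after 2 h substrate loading. Cells were HCT116 carrying the p53-responsive beta-lactamase reporter, dosed 16 h at 37C, 5% CO2; CellTiter-Glo measured in parallel.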

[9] = CCTE_Harrill_HTTr_Viability_MCF7: CCTE's 6-hour Cell Viability Assessment for the High-Throughput Transcriptomics (HTTr) Platform, in MCF-7 cells cultured in DMEM + 10% fetal bovine serum, Harrill Lab (AID 2284010; active means hit-call score of the fitted dose curve at least 0.9, where 1 is the maximum; inactive means score below 0.9)
Method in brief: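 Read-out is propidium iodide gain of signal by high-content imaging, reflecting membrane integrity loss. Measurements are taken 6 h after dosing, eight concentrations per chemical, with DMSO serving as baseline for bidirectional curve fitting.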

[10] = CCTE_Harrill_HTTr_Apoptosis_MCF7: CCTE's 6-hour Apoptosis Assessment for the High-Throughput Transcriptomics (HTTr) Platform, in MCF-7 cells cultured in DMEM + 10% fetal bovine serum, Harrill Lab (AID 2284011; active means hit-call score of the fitted dose curve at least 0.9, where 1 is the maximum; inactive means score below 0.9)
Method in brief: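 MCF-7 cells in DMEM + 10% fetal bovine serum were exposed to chemicals for 6 hours over an eight-point dilution series. Caspase-3/7 activation was imaged by high content imaging with CellEvent Caspase 3/7 Green; bidirectional fitting used DMSO as baseline.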

[11] = CCTE_Harrill_HTTr_CellCount_MCF7: CCTE's Cell Proliferation Assessment for the High-Throughput Transcriptomics (HTTr) Platform, Harrill Lab (AID 2284012);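 further: cells exposed to compound for six hours; intended direction is loss of nuclei count meaning fewer cells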
Method in brief: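 Cell count served as viability reporter: loss of Hoechst-stained nuclei, counted by high content imaging, marks decreased growth or survival. Exposure was 6 h in MCF-7 cells across eight concentrations, with DMSO as baseline.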

[12] = target: Norway rat Vesicular Monoamine Transporter (VMAT2), neurotransmitter transporter, Slc18a2 (gene 25549) (UniProt Q01827); test: NVS_TR_rVMAT2: NovaScreen (NVS) Transporter Assay for Norway rat Vesicular Monoamine Transporter (VMAT2), neurotransmitter transporter (AID 2283376);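 further: actives lower the bound radioligand signal below the DMSO level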
Method in brief: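 Using rat forebrain membranes, specific radioligand binding to VMAT2 was measured by filtration and scintillation counting after 1 hour. Chemicals screened at 25 uM in duplicate, actives retested in concentration series, DMSO baseline.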

[13] = TOX21_p53_BLA_p2_viability: Viability Assessment in the Tox21 HCT-116 p53 Agonism Beta-lactamase Assay, Phase 2 (AID 2283591);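 further: compound exposure lasted 16 h at 37 °C; actives lower the ATP signal meaning cytotoxicity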
Method in brief: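 Cytotoxicity readout: CellTiter-Glo ATP luminescence, 30 min at room temperature, after the beta-lactamase read. Cells were HCT116 exposed 16 h at 37C to compounds pin-transferred at 217-fold dilution from DMSO stocks.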

[14] = target: Cellular tumor antigen p53 (Homo sapiens) (UniProt P04637); test: TOX21_p53_BLA_p3_ratio: Tox21 HCT-116 p53 Agonism Beta-lactamase Assay, Ratio, Phase 3 (AID 2283596)
Method in brief: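 Cells were seeded at 4000/well, rested 5 h at 37C, then dosed with DMSO compound solutions (217-fold dilution) for 16 h. CCF4-AM substrate was loaded for 2 h at room temperature, and the 460/530 nm emission ratio was fitted for gain of signal versus DMSO.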

[15] = target: Cellular tumor antigen p53 (Homo sapiens) (UniProt P04637); test: TOX21_p53_BLA_p5_ratio: Tox21 HCT-116 p53 Agonism Beta-lactamase Assay, Ratio, Phase 5 (AID 2283599)
Method in brief: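 Beta-lactamase reporter ratio (blue 460 nm over green 530 nm, 405 nm excitation) after 2 h CCF4-AM loading, in HCT-116 cells exposed 16 h at 37 C to compounds pinned at 217-fold dilution. Increases relative to DMSO baseline scored.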

[16] = TOX21_p53_BLA_p5_viability: Viability Assessment in the Tox21 HCT-116 p53 Agonism Beta-lactamase Assay, Phase 5 (AID 2283600)
Method in brief: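 Luciferase-coupled ATP quantitation of cells treated for 16 h (37C, 5% CO2) with test chemicals delivered in DMSO via a 217-fold dilution; 4000 cells/well; reagent incubated 30 min at room temperature before luminescence reading.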

[17] = target: rat Oxytocin Receptor (OXT), Oxtr (gene 25342) (UniProt P70536); test: NVS_GPCR_rOXT: NovaScreen (NVS) G Protein-Coupled Receptor Assay for rat Oxytocin Receptor (OXT) (AID 2283330)
Method in brief: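 Binding to rat uterine membrane receptor was followed by scintillation counting of filter-trapped radioligand after 1 h. A 25 uM duplicate single-point screen preceded concentration series with a top of 50 uM. Signal loss was analysed relative to DMSO.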

Chain of Estrogen receptor (Homo sapiens) (P03372 whole entry, looked up): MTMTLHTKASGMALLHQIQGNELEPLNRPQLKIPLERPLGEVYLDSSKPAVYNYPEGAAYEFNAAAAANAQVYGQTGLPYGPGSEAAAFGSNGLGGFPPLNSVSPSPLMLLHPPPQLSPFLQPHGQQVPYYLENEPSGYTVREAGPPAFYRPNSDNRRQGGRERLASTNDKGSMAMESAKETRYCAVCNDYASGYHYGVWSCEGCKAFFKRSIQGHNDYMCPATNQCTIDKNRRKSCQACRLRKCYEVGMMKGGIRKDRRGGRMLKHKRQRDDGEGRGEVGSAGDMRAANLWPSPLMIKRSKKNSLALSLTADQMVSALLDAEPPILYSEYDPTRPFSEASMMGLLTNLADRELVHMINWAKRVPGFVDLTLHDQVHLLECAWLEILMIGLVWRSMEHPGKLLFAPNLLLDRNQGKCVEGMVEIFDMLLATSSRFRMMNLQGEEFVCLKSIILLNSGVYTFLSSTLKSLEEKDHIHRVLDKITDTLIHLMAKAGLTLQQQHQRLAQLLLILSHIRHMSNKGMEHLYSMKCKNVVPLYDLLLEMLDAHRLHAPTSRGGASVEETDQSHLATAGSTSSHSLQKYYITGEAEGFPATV
Chain of Norway rat Vesicular Monoamine Transporter (VMAT2), neurotransmitter transporter, Slc18a2 (gene 25549) (Q01827 whole entry, looked up): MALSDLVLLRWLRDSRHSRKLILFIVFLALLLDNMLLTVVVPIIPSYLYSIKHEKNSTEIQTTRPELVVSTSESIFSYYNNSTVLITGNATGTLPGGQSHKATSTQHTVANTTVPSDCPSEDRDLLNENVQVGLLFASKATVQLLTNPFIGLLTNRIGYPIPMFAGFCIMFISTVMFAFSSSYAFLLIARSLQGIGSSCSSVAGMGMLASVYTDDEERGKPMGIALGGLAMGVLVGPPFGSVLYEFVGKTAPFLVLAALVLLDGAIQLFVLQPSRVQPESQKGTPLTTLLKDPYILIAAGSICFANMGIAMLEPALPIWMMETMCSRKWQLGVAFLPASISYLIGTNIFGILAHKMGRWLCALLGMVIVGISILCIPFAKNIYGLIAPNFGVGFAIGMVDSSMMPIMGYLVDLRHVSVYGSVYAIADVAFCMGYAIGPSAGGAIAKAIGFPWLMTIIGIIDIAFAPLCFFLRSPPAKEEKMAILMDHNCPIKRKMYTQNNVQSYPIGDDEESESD
Chain of bovine Estrogen Receptor (ER), ESR1 (gene 407238) (P49884 whole entry, looked up): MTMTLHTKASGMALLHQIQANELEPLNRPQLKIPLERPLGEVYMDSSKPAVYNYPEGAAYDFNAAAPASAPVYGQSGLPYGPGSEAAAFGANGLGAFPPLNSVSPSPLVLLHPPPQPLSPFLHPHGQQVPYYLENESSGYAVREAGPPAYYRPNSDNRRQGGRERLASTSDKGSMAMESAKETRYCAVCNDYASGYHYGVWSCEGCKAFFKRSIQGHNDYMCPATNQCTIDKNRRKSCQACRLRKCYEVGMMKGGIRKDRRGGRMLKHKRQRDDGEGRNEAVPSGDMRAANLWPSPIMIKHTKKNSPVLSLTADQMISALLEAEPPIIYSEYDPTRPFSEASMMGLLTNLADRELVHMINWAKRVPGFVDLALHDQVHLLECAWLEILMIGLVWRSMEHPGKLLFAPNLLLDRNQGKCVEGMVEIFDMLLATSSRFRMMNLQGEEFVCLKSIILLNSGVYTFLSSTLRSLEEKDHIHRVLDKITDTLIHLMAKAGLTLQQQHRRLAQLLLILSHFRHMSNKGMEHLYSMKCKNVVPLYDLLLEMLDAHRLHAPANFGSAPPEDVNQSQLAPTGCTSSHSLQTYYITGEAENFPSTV
Chain of Cellular tumor antigen p53 (Homo sapiens) (P04637 whole entry, looked up): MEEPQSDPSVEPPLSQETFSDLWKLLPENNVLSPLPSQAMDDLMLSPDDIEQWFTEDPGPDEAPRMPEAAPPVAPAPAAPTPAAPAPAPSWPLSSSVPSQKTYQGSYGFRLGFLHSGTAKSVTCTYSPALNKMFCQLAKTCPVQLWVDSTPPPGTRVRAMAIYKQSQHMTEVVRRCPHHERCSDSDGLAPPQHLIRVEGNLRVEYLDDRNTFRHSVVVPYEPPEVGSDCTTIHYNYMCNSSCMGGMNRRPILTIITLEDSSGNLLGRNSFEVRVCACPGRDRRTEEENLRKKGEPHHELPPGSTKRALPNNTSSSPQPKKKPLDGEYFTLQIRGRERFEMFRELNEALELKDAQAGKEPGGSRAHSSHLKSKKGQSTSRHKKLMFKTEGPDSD
Chain of rat Oxytocin Receptor (OXT), Oxtr (gene 25342) (P70536 whole entry, looked up): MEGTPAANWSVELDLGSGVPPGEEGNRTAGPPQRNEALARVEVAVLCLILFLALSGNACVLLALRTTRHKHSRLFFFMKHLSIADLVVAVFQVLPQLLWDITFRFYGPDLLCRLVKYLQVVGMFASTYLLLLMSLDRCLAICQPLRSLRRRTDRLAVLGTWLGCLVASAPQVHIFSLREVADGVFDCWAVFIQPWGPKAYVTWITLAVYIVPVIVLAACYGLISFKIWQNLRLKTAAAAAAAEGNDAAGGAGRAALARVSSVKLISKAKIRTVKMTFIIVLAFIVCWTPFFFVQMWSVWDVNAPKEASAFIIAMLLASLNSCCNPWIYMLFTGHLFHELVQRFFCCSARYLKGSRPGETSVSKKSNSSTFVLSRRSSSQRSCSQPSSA
Chain of mouse Estrogen Receptor alpha (Era), Esr1 (gene 13982) (P19785 whole entry, looked up): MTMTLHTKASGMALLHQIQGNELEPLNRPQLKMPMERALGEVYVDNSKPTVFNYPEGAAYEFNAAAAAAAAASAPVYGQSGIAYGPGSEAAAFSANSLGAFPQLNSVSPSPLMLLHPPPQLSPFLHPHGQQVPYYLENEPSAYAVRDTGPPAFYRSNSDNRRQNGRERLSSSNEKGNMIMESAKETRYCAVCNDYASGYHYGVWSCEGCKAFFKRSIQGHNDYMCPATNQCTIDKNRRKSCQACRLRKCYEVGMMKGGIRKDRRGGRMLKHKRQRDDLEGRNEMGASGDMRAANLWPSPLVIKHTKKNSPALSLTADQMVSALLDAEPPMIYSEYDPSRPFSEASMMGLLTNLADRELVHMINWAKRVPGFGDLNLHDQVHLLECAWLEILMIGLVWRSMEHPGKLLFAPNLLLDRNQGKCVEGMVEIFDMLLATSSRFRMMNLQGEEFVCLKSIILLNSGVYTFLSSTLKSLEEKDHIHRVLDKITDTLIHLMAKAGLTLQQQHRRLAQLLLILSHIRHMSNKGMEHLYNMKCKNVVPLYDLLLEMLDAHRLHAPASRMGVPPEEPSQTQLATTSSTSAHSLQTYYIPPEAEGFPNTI

Structure (SMILES): CC(=O)OCCC(C)C
- outcome [1]: inactive

Structure (SMILES): OC(c1ccc(F)cc1)(c1cncnc1)c1ccccc1Cl (configuration not stated)
- outcome [2]: inactive
- AC50 [3]: 21.2 µM (active)
- outcome [4]: inactive
- outcome [5]: inactive
- outcome [6]: inactive
- outcome [7]: inactive
- outcome [8]: inactive
- outcome [9]: inactive
- outcome [10]: inactive
- outcome [11]: inactive

Structure (SMILES): Cc1cc(CCC(=O)OCCOCCOCCOC(=O)CCc2cc(C)c(O)c(C(C)(C)C)c2)cc(C(C)(C)C)c1O
- outcome [12]: inactive

Structure (SMILES): [Hg+2].[I-].[I-]
- outcome [2]: inactive
- outcome [3]: inactive
- AC50 [13]: 35.4 µM (active)
- AC50 [5]: 54.2 µM (active)
- AC50 [6]: 70.1 µM (active)
- AC50 [14]: 72.1 µM (active)
- AC50 [7]: 18.4 µM (active)
- AC50 [15]: 73.7 µM (active)
- AC50 [16]: 57.5 µM (active)
- AC50 [8]: 33 µM (active)

Structure (SMILES): CN(C)c1ccc(C(=C2C=CC(=[N+](C)C)C=C2)c2ccccc2)cc1
- outcome [12]: inactive

Structure (SMILES): CN(C)C(=O)Nc1cccc(OC(=O)NC(C)(C)C)c1
- outcome [2]: inactive
- outcome [5]: inactive
- outcome [6]: inactive
- outcome [14]: inactive

Structure (SMILES): CS(=O)(=O)c1ccc([C@@H](C[C@H]2CCC(=O)C2)C(=O)Nc2cnccn2)cc1Cl
- outcome [1]: inactive

Structure (SMILES): CCOC(=O)COc1ccc2c(c1)CC(NCC(O)c1cccc(Cl)c1)CC2 (configuration not stated)
- outcome [17]: inactive

Structure (SMILES): C[C@@H]1C[C@H]2[C@@H]3CCC4=CC(=O)C=C[C@]4(C)[C@@]3(F)[C@@H](O)C[C@]2(C)[C@@]1(O)C(=O)COP(=O)(O)O
- outcome [1]: inactive

Structure (SMILES): C=CC(=O)OCCCCO
- outcome [2]: inactive
- outcome [3]: inactive

Structure (SMILES): O=C=NC1CCC(CC2CCC(N=C=O)CC2)CC1 (configuration not stated)
- AC50 [12]: 9.03 µM (active)

Structure (SMILES): CCCCC(CC)C(=O)O (configuration not stated)
- outcome [12]: inactive

Structure (SMILES): CS(=O)(=O)c1ccc(C2=C(c3ccccc3)C(=O)OC2)cc1
- AC50 [12]: 12.5 µM (active)

Structure (SMILES): Clc1ccc(Nc2nnc(Cc3ccncc3)c3ccccc23)cc1
- AC50 [12]: 7.04 µM (active)

Structure (SMILES): C/C=C\C/C=C/CCCCCCCCOC(C)=O
- outcome [12]: inactive
